This is a sample that favours compounds with a hit; in the whole collection about 2.7% have one here.
A549 viability = counter-screen for Nrf2 inhibitors: cytotoxicity in A549 cells. A549 ARE-Fluc cells, CellTiter-Fluor viability, 18-24 h. Potency, µM (doses to about 46 µM), inactives show at the highest dose activity change, negative = cytotoxicity, usual class: inhibitors. 0.16% of 390,000 active. AID 504648; also: potency is read from the fitted curve at half-maximal effect; % is scaled to controls: 0 for no effect and ±100 for the full control effect
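A549 ARE-Fluc cells in 5% FBS OPTI-MEM, 5000 cells/well, rested 2 h then exposed to compounds in concentration-response for 18-24 h at 37 °C. Viability by CellTiter-Fluor fluorescence (Ex 405/Em 525) after 30 min; luciferase luminescence (BugLite, 15 min, RT) read afterwards.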
Nrf2 inh = blocks Nrf2 signaling. A549 ARE-Fluc reporter, luciferase luminescence, 18-24 h. Potency, µM (doses to about 46 µM), without a hit: at the top dose activity change, negative = inhibition, most hits filed as inhibitors. 2.1% of 360,000 active. AID 504444; also: potency is read from the fitted curve at half-maximal effect; % is scaled to controls: 0 for no effect and ±100 for the full control effect; nearly all actives have a fitted effect of over 60% in size
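A549 ARE_Fluc cells (5000/well, 5% FBS OPTI-MEM) pre-incubated 2 h, then treated with compounds 18-24 h at 37C/5% CO2 in concentration-response. CellTiter-Fluor viability read first; BugLite luciferase luminescence after 15 min at room temperature gives Nrf2 activity.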
LDHA inh = LDHA (human) enzyme inhibition. P00338. purified LDHA, NADH/diaphorase-resazurin fluorescence; stronger effect = lower value. activity change, % (values are at about 110 or 230 µM). 0.15% of 480,000 active. AID 1347041; in the data active = activity change below about -30%; inconclusive = mostly about -25% to -30%;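 also: plate controls were DMSO wells for no effect and wells without enzyme for full effect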
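Human LDH5 (2 nM) was incubated with 0.06 mM NADH and 0.2 mM pyruvate for 5 min at room temperature in Tris pH 7.4. Remaining NADH was coupled through diaphorase/resazurin, and resorufin fluorescence was read at 0 and 20 min.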
12-LOX inh = blocks human arachidonate 12S-lipoxygenase; Potency, µM (series often up to 108 µM), for inactives: at the highest dose activity change, negative = inhibition, hits mostly inhibitors; P18054; 1.1% of 580,000 active; purified 12hLO, xylenol orange hydroperoxide absorbance; also: potency is read from the fitted curve at half-maximal effect; % is scaled to controls: 0 for no effect and ±100 for the full control effect
Target sequence (P18054 whole entry, looked up): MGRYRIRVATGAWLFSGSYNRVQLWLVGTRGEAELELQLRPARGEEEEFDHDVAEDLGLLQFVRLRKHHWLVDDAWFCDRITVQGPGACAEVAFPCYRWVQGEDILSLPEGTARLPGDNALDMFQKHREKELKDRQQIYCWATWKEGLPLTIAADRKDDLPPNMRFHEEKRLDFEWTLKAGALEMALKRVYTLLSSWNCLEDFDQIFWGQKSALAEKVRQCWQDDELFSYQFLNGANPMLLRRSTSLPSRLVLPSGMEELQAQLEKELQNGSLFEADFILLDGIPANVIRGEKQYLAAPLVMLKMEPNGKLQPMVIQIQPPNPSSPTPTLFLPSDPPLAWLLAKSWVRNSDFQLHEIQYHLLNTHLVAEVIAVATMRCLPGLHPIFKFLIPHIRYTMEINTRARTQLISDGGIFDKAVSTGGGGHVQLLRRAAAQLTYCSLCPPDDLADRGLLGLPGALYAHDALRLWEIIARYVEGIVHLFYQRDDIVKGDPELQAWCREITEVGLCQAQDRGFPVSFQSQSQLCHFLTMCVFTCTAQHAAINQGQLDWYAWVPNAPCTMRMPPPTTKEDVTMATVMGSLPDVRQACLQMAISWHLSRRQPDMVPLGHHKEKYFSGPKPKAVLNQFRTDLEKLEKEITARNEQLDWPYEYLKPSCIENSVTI
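Purified human 12hLO (150 nM final) in 25 mM Hepes, 0.01% Triton X-100, pH 7.0 was preincubated 15 min at room temperature with compound. Then 40 uM arachidonic acid was added, 30 min. Hydroperoxide was read by Fe-XO absorbance ratio 573/405 nm.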
ERG-DNA inh = ERG Ets/DNA interaction inhibition; P11308; fluorescence polarization, His-ERG Ets domain / labelled DNA; Potency, µM (doses to about 76.9 µM), without a hit: top-dose FP activity, negative = inhibition, actives largely listed as inhibitors; 0.028% of 370,000 active; AID 624246; active = well fitted inhibition curve with a large enough effect in the polarisation, with a control signal flat; inconclusive = small, poorly fitted or top-dose-only effect, or effect the other way, or a change in a side signal; inactive = no such curve, though single readings can be large or run the other way; the % refers to the polarisation;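 also: polarization taken with two DNA probes labelled with fluorescein and Texas red; potency is read from the fitted curve at half-maximal effect; % of control where 0% means no effect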
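His-tagged ERG Ets domain (1 uM in the protein solution; 300mM KCl, 50mM Tris-HCl, 1mM EDTA, 1mM DTT, pH 7.5) received compound, then a probe mix of 5 nM fluorescein-DNA and 100nM Texas-615-DNA. Fluorescence polarization was read for both dyes.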
Nrf2 ARE act = activators of Nrf2 (ARE) signaling; AREc32 ARE-luciferase reporter (MCF7-derived line), luminescence, 24 h; Potency, µM (titrated, usually from 46.1 µM), without a hit: top-dose activation, actives largely listed as activators; 0.31% of 410,000 active; also: potency is read from the fitted curve at half-maximal effect; % of control where 0% means no effect; nearly all actives have a fitted effect of over 65% in size
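Steps: seed AREc32_Fluc cells (1000/well, 5% FBS OPTI-MEM); incubate overnight at 37 deg C; add 23 nL compound; incubate 24 hr; add Steady-Glo; hold 30 min RT; read luminescence.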
An asterisk follows results filed as active; u = inconclusive; x = no result shown; ! = a repeat was not active; [ ] = another dose, or the depositor's remark. Unless noted, calls follow the shape of the dose curve; as a rule, active = well fitted curve in the direction sought with a large enough effect; inconclusive = small, poorly fitted or top-dose-only effect, or another doubt; inactive = no such curve, though single readings can be large; an effect the other way counts as inactive or inconclusive.

SMILES | A549 viability | Nrf2 inh | LDHA inh | 12-LOX inh | ERG-DNA inh | Nrf2 ARE act
O=C(O)c1cc(-c2ccco2)nc2ccc(Br)cc12 | -4% | 20% | 5 | 16µM*! | 11% | u
COc1ccc2c(c1)C(n1c(C)ccc1C)C(=O)N2Cc1ccc(C(F)(F)F)cc1 (stereo not drawn) | x | x | x | 13µM* | x | x
CCN(CC(=O)Nc1ccc(NC(C)=O)cc1)C(=O)c1nn(C)c(=O)c2ccccc12 | x | x | 10 | 0% | x | x
O=C(Sc1ccc(Cl)cc1)c1ccccn1 | 1% | 29% | -5 | 2.8µM* | 21% | 13%
Cc1ccc(NC(=O)CSc2nnc(CC3CCS(=O)(=O)C3)n2C)cc1 (stereo not drawn) | x | x | 3 | 1% | x | x
N#Cc1ccc(-c2nc3ccc(Cl)cn3c2Cc2cccc(Cl)c2)cc1 | x | x | -4 | 35µM* | x | 1%
COc1ccc(-c2cc(C)no2)cc1S(=O)(=O)N1CCN(c2ccc(C(C)=O)cc2)CC1 | -1% | 13µM* | -3 | -10% | -6% | 0%
CCOc1ccc(NC(=S)Nc2cc(OC)c(Cl)cc2OC)cc1 | -1% | -14% | 4 | 40µM* | x | 0%
O=C(Nc1cc(Sc2ccccn2)cc([N+](=O)[O-])c1)c1cccc(F)c1 | -9% | 18µM* | -4 | -12% | -6% | 6%
Cc1nc(SCC(=O)N2CCOCC2)c2c(C)c(C)sc2n1 | 1% | -2% | 2 | -1% | -2% | 5%
Cc1c(O)ccc2c(CN3CCCCC3C)cc(=O)oc12 (stereo not drawn) | x | x | 2 | u | x | x
COC(=O)C(C)Oc1cc2oc(=O)cc(C)c2cc1Cl (stereo not drawn) | x | x | 4 | 3% | x | x
Cc1ccc(-n2c(Cc3cccs3)nnc2SCC(=O)Nc2ccc(F)c(F)c2)cc1 | -14% | 23µM* | -3 | 16% | -3% | 3%
CN(CC(=O)Nc1ccc(F)cc1)c1ccc(S(=O)(=O)N2CCCCC2)cc1[N+](=O)[O-] | -7% | 13µM* | 0 | -23% | -13% | 0%[9.22 µM]
COc1cccc(C(=O)Nc2cccc(NC(=O)c3ccccc3Cl)c2)c1 | 7% | u | -13 | 8% | 19% | 0%
CCOc1cccc(-c2cc(C(=O)O)c3ccc(C)c(C)c3n2)c1 | x | x | 3 | 40µM* | x | x
O=C(O)C(=O)/C(=C/c1ccsc1)c1ccc2ccccc2n1 | x | x | 8 | 8.9µM* | x | x
COc1ccc(S(=O)(=O)Oc2ccc3ccccc3c2)cc1 | 12% | 6% | -2 | 22% | -4% | 3%
O=C(C#Cc1ccccc1)c1ccco1 | u | 21µM* | -3 | -15% | -7% | -2%
O=C(O)c1ccc(NS(=O)(=O)c2cccc(C(=O)Nc3ccc(Br)cc3)c2)cc1 | 0% | 14% | -5 | -22% | 1% | 0%
CCCC(=O)OCCC(C)C | x | x | x | -14%[176 µM] | x | x
COc1ccc2c(c1)CCCN2C(=O)c1cc2cc(Cl)ccc2nc1C | x | x | 0 | 45µM* | x | x
NC1(C(=O)O)CCC1 | x | x | 4 | 1.4µM*! | x | x
CCOCCCNC(=O)/C(C#N)=C/c1ccc(-c2ccc(S(=O)(=O)N3CCOCC3)cc2)o1 | -3% | 0% | 3 | x | 4% | 0%
O=C(C1CCN(S(=O)(=O)c2ccc3c(c2)OCCO3)CC1)N1CCc2ccccc21 | 0% | 15µM* | -12 | 9% | -8% | 0%
O=C(COc1ccc(Cl)cc1)NC1=NN(c2ccccc2)C(=O)C1 | 7% | -3% | -3 | 45µM* | -2% | 2%
O=C(O)/C(=C\c1ccco1)NC(=O)c1ccccc1 | -8% | -9% | -3 | 3% | 10% | -1%
CCOC(=O)c1ccc(NC(=O)CC2SC(c3cc4ccccc4oc3=O)=NC2=O)cc1 (stereo not drawn) | x | x | -31* | -17% | x | x
CCc1nnc(NS(=O)(=O)c2ccc(NC(=S)NC(=O)/C=C/c3ccc([N+](=O)[O-])cc3)cc2)s1 | -8% | 14% | -2 | u | -1% | 0%
